This is part of a sample that, as a whole, favours compounds with a hit. Of some 83,000 tested, about 20% had one in any assay.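 The endpoint reported here, percent growth, reads 100 for growth as untreated, 0 for no net growth and -100 for all cells dead.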 Active and inactive are the calls of the source. How the source made its calls: active means growth percent below 10; inactive means the rest.
Legend:
Assay in all cases: NCI-60 one-dose screen, 48 h (100 = growth as untreated, 0 = no growth, -100 = all killed)
Conditions in all cases: 10 µM
NCI-H23 lung = tested on: NCI-H23 lung
NCI-H226 lung = tested on: NCI-H226 lung
NCI-H322M lung = tested on: NCI-H322M lung
HOP-62 NSCLC = tested on: HOP-62 NSCLC
NCI-H460 lung = tested on: NCI-H460 lung
HOP-92 NSCLC = tested on: HOP-92 NSCLC
NCI-H522 lung = tested on: NCI-H522 lung
786-0 renal = tested on: 786-0 renal
COLO 205 colon = tested on: COLO 205 colon

Measured: growth

COc1cccc(C(=O)NNc2nc(N3CCN(C4CCCCC4)CC3)nc(N3CCN(C(c4ccccc4)c4ccccc4)CC3)n2)c1
inactive: NCI-H23 lung 41.5% | NCI-H226 lung 73.7% | NCI-H322M lung 74.5% | HOP-62 NSCLC 45.2% | NCI-H460 lung 46.1% | HOP-92 NSCLC 45.5% | NCI-H522 lung 60.5% | 786-0 renal 53% | COLO 205 colon 14.2%

CCOC(=O)c1ccc(N(C=O)CCC(=O)CCl)cc1
inactive: NCI-H23 lung 19.5% | NCI-H226 lung 36.2% | NCI-H322M lung 75.6% | HOP-62 NSCLC 29.8%
active: NCI-H460 lung 4.12% | HOP-92 NSCLC -7.96% | NCI-H522 lung -71.9% | 786-0 renal 2.2% | COLO 205 colon -9.81%

COc1cccc(-c2nnc(COc3ccc(-c4nc5ccccc5[nH]4)cc3OC)o2)c1
inactive: NCI-H23 lung 92.7% | NCI-H226 lung 105% | NCI-H322M lung 97.6% | HOP-62 NSCLC 108% | NCI-H460 lung 96.5% | HOP-92 NSCLC 93.8% | NCI-H522 lung 96.7% | 786-0 renal 96.2%

Oc1ccc(Cn2cc3c(c2-c2ccccc2)CCc2cnoc2-3)cc1
inactive: NCI-H23 lung 92.8% | NCI-H226 lung 96.4% | NCI-H322M lung 116% | HOP-62 NSCLC 99.2% | NCI-H460 lung 105% | HOP-92 NSCLC 79.2% | NCI-H522 lung 84.5% | 786-0 renal 92.9% | COLO 205 colon 98%

O=C(Nc1cccc(C(F)(F)F)c1)C(Cl)Cl
inactive: NCI-H23 lung 94.1% | NCI-H226 lung 101% | NCI-H322M lung 87.5% | HOP-62 NSCLC 96.5% | NCI-H460 lung 102% | HOP-92 NSCLC 81.7% | NCI-H522 lung 98.2% | 786-0 renal 101% | COLO 205 colon 101%

COc1ccc(-c2[nH]ncc2-c2cc(OC)c(OC)c(OC)c2)cc1
active: NCI-H460 lung 4.05% | HOP-92 NSCLC -10.4% | NCI-H522 lung -36.8% | 786-0 renal 3.72% | COLO 205 colon -72.4%
inactive: NCI-H23 lung 24.9% | NCI-H226 lung 58.7% | NCI-H322M lung 21.8% | HOP-62 NSCLC 35.6%

COc1ccc(-c2cc(/C=C3\C(=O)Nc4cc(Cl)ccc43)[nH]n2)cc1
active: NCI-H522 lung -14.9%
inactive: NCI-H23 lung 54.1% | NCI-H226 lung 56.1% | NCI-H322M lung 81.9% | HOP-62 NSCLC 45.4% | NCI-H460 lung 22% | HOP-92 NSCLC 51.7% | 786-0 renal 52.1% | COLO 205 colon 19.4%

CC(C)(C)CC(C)(C)c1ccc(O)c(Cc2ccc(Cl)cc2Cl)c1
active: NCI-H23 lung -85.9% | NCI-H226 lung -83.8% | NCI-H322M lung -89.6% | HOP-62 NSCLC -88.4% | NCI-H460 lung -68.1% | HOP-92 NSCLC -90.6% | NCI-H522 lung -84.7% | 786-0 renal -92.8% | COLO 205 colon -71.4%

Source: PubChem BioAssay (NCI)
